Assay outcomes (PubChem)
In the library only some 8% were active in any assay of this set; here they are far more common.
HCV inhibitor = qHTS Assay for Inhibitors of Hepatitis C Virus (HCV) | Huh7.5.1 HCVcc-Cre infection, luciferase reporter, 44 h | Potency, µM (top dose mostly 41.8 µM), actives largely listed as inhibitors | 340,000 compounds, 3.4% hits; active = well fitted inhibition curve with a large enough effect; inconclusive = small, poorly fitted or top-dose-only effect, or another doubt; inactive = no such curve, though single readings can be large or run the other way
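1,000 cells/well; 4 h culture; + compound; + HCVcc-Cre (~0.5 moi); 44 h; luciferase substrate, RT 15 min; read 15 sec.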
HCMV inh = qHTS Assay for inhibitors of the human cytomegalovirus (HCMV); HFF cells, HCMV-luciferase reporter, 72 h; active compounds read low; activity change, negative = inhibition, % at 57.5 µM; 410,000 compounds, 4.5% hits; AID 1259415, 2018; in the data active = activity change below about -60%; inconclusive = no clear call, values can overlap the other calls; inactive = above about -39%
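Luciferase read-out from HCMV-luciferase-infected HFFs (MOI 1 PFU/cell) 72 h post infection at 37C; compounds added after 16 h cell attachment; activity normalized between buffer-only basal and Salinomycin (10uM) inhibitor controls.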
SARS PLpro yeast = qHTS of Yeast-based Assay for SARS-CoV PLP; 330,000 compounds, 0.19% hits; Potency, µM (titrated, usually from 32.9 µM), hits mostly activators; AID 485353, 2010; S. cerevisiae expressing SARS-CoV PLpro, growth rescue; calls by dose curve; also: nearly all actives have a fitted effect of over 55% in size
Lassa entry inh = qHTS for Inhibitors of binding or entry into cells for Lassa Virus | Lassa virus pseudotype entry inhibition, cell reporter | 300,000 compounds, 1.2% hits | Potency, µM (highest dose often 37.9 µM), actives largely listed as inhibitors; calls by dose curve; tested in HEK293 cells; also: nearly all actives have a fitted effect of over 50% in size
FMDV inh = High Throughput Screening for Foot and Mouth Disease Virus Antivirals. FMDV antiviral cell-based qHTS. Potency, µM (doses to about 57.9 µM), actives largely listed as inhibitors. 410,000 compounds, 1.2% hits; calls by dose curve; tested in HEK293T cells; also: read-out not given here; nearly all actives have a fitted effect of over 45% in size
MARV entry inh = qHTS for inhibitors of binding or entry into cells for Marburg Virus | Marburg virus pseudotyped entry inhibition, cell reporter | Potency, µM (top dose mostly 37.8 µM), actives largely listed as inhibitors | 300,000 compounds, 1.8% hits | AID 540276, 2011; calls by dose curve; tested in HEK293 cells
Hits are given with their value; [ ] = dose if it differs, or a comment.

What do the screens show for `COc1cc(/C=C2\SC(=S)N(N(C)c3ccccc3)C2=O)ccc1O`?
HCV inhibitor: inactive; HCMV inh: -101; SARS PLpro yeast: inactive; FMDV inh: inactive

How did O=S(=O)(c1ccccc1)N1CCN(C(=S)NCCc2ccccc2)CC1 do in these assays?
HCV inhibitor: inactive; HCMV inh: -72.3; SARS PLpro yeast: inactive; Lassa entry inh: inactive; FMDV inh: inactive; MARV entry inh: inactive

Results for CCc1cc2c(-c3ccccc3)cc(=O)oc2cc1OC(=O)c1cccs1 ?
HCV inhibitor: inactive; HCMV inh: inconclusive; SARS PLpro yeast: inactive; Lassa entry inh: inactive; FMDV inh: inactive; MARV entry inh: inactive

How did N#CC(=C(O)COC(=O)Cc1c[nH]c2ccccc12)c1nc2ccccc2[nH]1 do in these assays?
HCV inhibitor: inactive; HCMV inh: inactive; Lassa entry inh: inactive; FMDV inh: inactive; MARV entry inh: inactive

How did CCOc1cccc(C(=O)Nc2ccccc2C(=O)N2CCOCC2)c1 do in these assays?
HCMV inh: -97; SARS PLpro yeast: inactive; Lassa entry inh: inactive; FMDV inh: inactive; MARV entry inh: inactive

Results for COc1ccc(-c2nc(NC(=O)CCNC(=O)c3ccco3)sc2C)cc1 ?
HCV inhibitor: inconclusive; HCMV inh: inactive; SARS PLpro yeast: inactive; FMDV inh: inconclusive

What do the screens show for `O[C@H]1CN(Cc2cccs2)[C@@H](c2ccc(Cl)cc2)C[C@H]1n1cc(C2CC2)nn1`?
Lassa entry inh: inactive

What do the screens show for `O=C(Nc1nnc(SCc2ccc(F)cc2)s1)C1=COCCO1`?
HCV inhibitor: inactive; HCMV inh: inactive; SARS PLpro yeast: inactive; FMDV inh: inactive

How did CCCC(=O)Nc1ccc(C(=O)/C=C/c2ccc(SC)cc2)cc1 do in these assays?
HCV inhibitor: 11.2µM; HCMV inh: inactive; SARS PLpro yeast: inactive; Lassa entry inh: inconclusive; FMDV inh: inactive; MARV entry inh: inconclusive

Results for CC1=C(C(=O)N2CCCCCC2)CC(CC(=O)NC2CCCC2)C(=O)N1Cc1ccc(F)cc1 (stereo unspecified) ?
HCMV inh: inactive; FMDV inh: inactive

Results for Nc1cc(Cl)cc2c1-c1ccc(Cl)cc1C2O (stereo unspecified) ?
HCV inhibitor: inconclusive; HCMV inh: inconclusive; Lassa entry inh: inactive; FMDV inh: inactive; MARV entry inh: inactive

What do the screens show for `COc1ccc(NC(=O)N2CC3(CCN(S(=O)(=O)c4ccccc4)CC3)C2)cc1`?
FMDV inh: inactive

What do the screens show for `O=C(Cn1cnc2c(nc3n2CCCCC3)c1=O)Nc1ccc(F)cc1`?
HCMV inh: inactive; Lassa entry inh: inconclusive; FMDV inh: inactive

How did Fc1ccc(C2=NOC(c3nnc(-c4ccccc4)o3)C2)cc1 (stereo unspecified) do in these assays?
HCV inhibitor: inactive; HCMV inh: -65.3; SARS PLpro yeast: inactive; FMDV inh: inactive

Results for C=C1C(=O)C23C(O)C1CCC2C12CCCC(C)(COC(C)=O)C1C(O)C3(O)OC2 (stereo unspecified) ?
HCV inhibitor: 3.5µM; HCMV inh: inactive; Lassa entry inh: 11µM; FMDV inh: 3.5µM; MARV entry inh: inconclusive

What do the screens show for `CN1CC[C@@H]2C(=O)N3CCc4ccc(-c5ccc6c(c5)OCO6)cc4[C@@H]3C[C@@H]21`?
HCV inhibitor: inactive; HCMV inh: inactive; FMDV inh: inactive

How did CCOC(=O)CNC(=O)CSc1nc2c(C)cccc2cc1CC do in these assays?
HCV inhibitor: inactive; HCMV inh: inconclusive; SARS PLpro yeast: inactive; Lassa entry inh: inactive; FMDV inh: inactive; MARV entry inh: inactive

How did COC(=O)[C@@]12C[C@@H](CC(=O)NCC3CCCCC3)C(=O)N(Cc3ccc4c(c3)OCO4)C1=CCC(C)(C)C2 do in these assays?
HCMV inh: inactive; FMDV inh: inactive

What do the screens show for `CCN(CC)c1cccc(OCC(=O)N2c3ccccc3CC2C)c1` (stereo unspecified)?
HCV inhibitor: inconclusive; HCMV inh: -77; SARS PLpro yeast: inactive[6.58 µM]; FMDV inh: inactive

Results for CCOc1ccc(-c2[nH]ncc2-c2ccc(Cl)cc2)c(O)c1 ?
HCV inhibitor: inactive; HCMV inh: -86; SARS PLpro yeast: inactive; FMDV inh: inactive

How did O=C(C1CCC(CNS(=O)(=O)c2cccs2)CC1)N1CCN(c2ccc(F)cc2)CC1 (stereo unspecified) do in these assays?
HCV inhibitor: inconclusive; HCMV inh: inconclusive; SARS PLpro yeast: inactive; Lassa entry inh: inconclusive; FMDV inh: inconclusive; MARV entry inh: 3.2µM

How did O=c1c2ccccc2sc2ccc(NCCCN3CCOCC3)cc12 do in these assays?
HCV inhibitor: inactive[8.37 µM]; HCMV inh: inactive; FMDV inh: inactive

How did CCCc1cc2c(=O)c(-c3ccc4c(c3)OCCO4)coc2cc1OS(C)(=O)=O do in these assays?
HCV inhibitor: 10µM; HCMV inh: -60; SARS PLpro yeast: inactive; Lassa entry inh: inconclusive; FMDV inh: inactive; MARV entry inh: inconclusive

What do the screens show for `O=C(Nc1cccnc1)c1ccccc1-c1nc(-c2ccccc2F)no1`?
HCV inhibitor: inconclusive; HCMV inh: inactive; SARS PLpro yeast: inactive; Lassa entry inh: inactive; FMDV inh: inactive; MARV entry inh: inconclusive

How did CC/C(=N\Nc1ccccc1)c1c(O)n(-c2ccccc2)c(=O)[nH]c1=O do in these assays?
HCV inhibitor: inactive; HCMV inh: inactive; SARS PLpro yeast: inactive; Lassa entry inh: 10µM; FMDV inh: inactive; MARV entry inh: inactive

What do the screens show for `CC(Sc1nc(NC(C)(C)C)nc(N(C)C)n1)C(=O)Nc1ccccc1` (stereo unspecified)?
HCV inhibitor: inactive; HCMV inh: -60.8; SARS PLpro yeast: inactive; FMDV inh: inconclusive; MARV entry inh: inactive

Results for NS(=O)(=O)c1cccc(NC(=O)CN2CCc3ccccc32)c1 ?
HCV inhibitor: inconclusive; HCMV inh: inactive; SARS PLpro yeast: inactive; Lassa entry inh: inactive; FMDV inh: inactive; MARV entry inh: inactive

Results for Cn1c(-[n+]2c(-c3ccccc3)cc(-c3ccccc3)cc2-c2ccccc2)nc2c([N+](=O)[O-])cccc21 ?
HCV inhibitor: inconclusive; HCMV inh: -60; SARS PLpro yeast: inactive; Lassa entry inh: inconclusive; FMDV inh: inactive; MARV entry inh: inconclusive

What do the screens show for `CCN(CC)S(=O)(=O)c1cc(NC(=O)Cc2n[nH]c(=O)c3ccccc23)ccc1C`?
HCV inhibitor: inconclusive; HCMV inh: inconclusive; SARS PLpro yeast: inactive; Lassa entry inh: inconclusive; FMDV inh: inactive; MARV entry inh: inconclusive

How did CCC(=O)NC1CCc2cccc(OC)c2C1 (stereo unspecified) do in these assays?
FMDV inh: inactive

Results for CC(=O)OC[C@H]1O[C@H](CC=NO[C@H](C)c2cn([C@H](CO)Cc3ccccc3)nn2)C=C[C@@H]1OC(C)=O ?
Lassa entry inh: inactive; MARV entry inh: inactive

Results for CCOC(=O)C(C)N1C(=O)S/C(=C/c2cc(C)n(-c3ccncc3)c2C)C1=O (stereo unspecified) ?
HCV inhibitor: 10µM; HCMV inh: inactive; SARS PLpro yeast: inactive; FMDV inh: inactive
